Experimental data: PubChem BioAssay (NCI)
“And” between values parts separate entries of the source, which are not always exact repeats. Identical values can stand only once. About 83,000 compounds went through this panel and 20% of them were active in at least one assay; those are over-represented in the sample as a whole.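 Activity criterion: percent growth below 10, measured after cells in 96-well plates were exposed to a single compound concentration for 48 hours.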 Values without a mark were called inactive. The source made the active and inactive calls.

What follows are molecules tested on HL-60(TB) leukemia (assay: NCI-60 one-dose screen, 48 h (100 = growth as untreated, 0 = no growth, -100 = all killed)). Conditions: 10 µM unless noted.
COc1cc2nc(-c3ccc(C(F)(F)F)cc3)cc(OCCN3CCC(O)CC3)c2cc1OC showed a growth of 68.6%. CCOC(=O)C1CC(=O)c2cc(OC)c(OC)cc2C1 (stereo not drawn) gave a growth of 97.6%. O=C1c2ccccc2C(=O)c2c1ccc(C(Br)Br)c2Cl was tested, and the growth was -9.24% (active). CCCCCC(=O)Oc1ccc(/C(=C(\C)c2ccc(OC)cc2)c2ccc(OCCN3CCCCC3)cc2)cc1 showed a growth of 42.7%. In the case of O=C(/C=C/c1ccc(C(F)(F)F)cc1)c1ccc(Nc2nc(NCCO)nc(N3CCOCC3)n2)cc1, the growth is reported as 15.4%. In the case of Oc1c(Cl)cc(Cl)c2ccc(Cn3cc(-c4cc(F)cc(F)c4)nn3)nc12, the growth is reported as 2.85% (active). For O=C1Nc2ccc(Br)cc2/C1=N/c1n[nH]c(=S)s1, the growth was 99.2%. For CCN(CC)CCOc1ccc(/C(=C(/C)c2ccccc2)c2ccc(OC(C)=O)cc2)cc1, the growth was 117%. For N#Cc1cnc(NCCc2ccncc2)nc1-n1cnc2ccccc21, the growth was 37.7%. For COC1=C(Br)C(=O)C(OC)=C(Br)C1=O, the growth was 8.67% (active). With CC(=O)Nc1ccc2cc3ccc(NC(C)=O)cc3nc2c1 the growth was 131% and 96.4%. Cc1ccc(-n2c(-c3cc4c([nH]c5ccccc54)c(-c4cccc(O)c4)n3)n[nH]c2=S)cc1 was tested, and the growth was 2.59% (active). In the case of COC(C(=O)[C@@H](O)[C@@H](C)O)[C@@H]1Cc2cc3cc(O[C@H]4C[C@@H](O[C@H]5C[C@@H](O)[C@H](O)C(C)O5)[C@H](O)C(C)O4)c(C)c(O)c3c(O)c2C(=O)[C@H]1O[C@H]1C[C@@H](O[C@H]2C[C@@H](O[C@H]3C[C@@H](O)[C@H](OC)C(C)O3)[C@@H](O)C(C)O2)[C@H](O)C(C)O1 (stereo partly drawn), the growth is reported as -5.47% (active).
